The campaign covered roughly 2,300 compounds. About 330 (14%) showed activity.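 Rule for the calls: active = median modified Z-score above 1.96; inactive = 1.96 or below.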 Only a sample is shown.
system: HepG2 Srxn1-GFP reporter cells (+30 nM CDDO-Me); assay: Srxn1-GFP intensity median modified Z-score relative to plate median; higher = stronger NRF2 / oxidative stress reporter activation, active = hit call of the paper; details: 10 µM; exposure time: 24h
In short: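 In 96-well plates holding 20,000 HepG2 Srxn1-GFP BAC reporter cells per well, compound at 10 μM and an NRF2 activator at 30 nM were added together for 24 h, with DMSO at ≤0.1%, across three replicate plates. After fixation in formaldehyde and Hoechst staining, confocal images were analysed cell by cell for cytoplasmic GFP, and images containing under 100 cells were excluded. Values are replicate medians of the per-plate modified Z-score of GFP intensity, scaled by 1.4826 × median absolute deviation.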

Srxn1-GFP intensity median modified Z-score, active:
O=C1OCCc2oc(O)cc21 [euspeclibcmpd1348] 33
CC(C=C/C=C(C)/C=C/C1=C(C)CCCC1(C)C)=CC(=O)O [euspeclibcmpd2414] 3.46
C=C1CC[C@H](O)C/C1=C/C=C1\CCCC2(C)C1CCC2C(C)CCCC(C)C (stereo partly drawn) [euspeclibcmpd353] 2.95
C[C@H]1[C@H](OC(=O)CCC(=O)O)O[C@@H]2O[C@]3(C)CC[C@H]4[C@H](C)CC[C@@H]1[C@@]24OO3 [euspeclibcmpd985] 11
Cc1cc(C(C)(C)CC(C)(C)C)ccc1OCCOCC[N+](C)(C)Cc1ccccc1 [euspeclibcmpd556] 24
CC(C)C(C)/C=C/C(C)C1CCC2C3=CC=C4CC(O)CCC4(C)C3CCC21C (stereo not drawn) [euspeclibcmpd1597] 5.02
CC(C)Cn1c(=O)n(C)c(=O)c2nc[nH]c21 [euspeclibcmpd1808] 11.6
COc1c(C/C=C(\C)CCC(=O)O)c(O)c2c(O)occ2c1C [euspeclibcmpd334] 11.8
CC1CN(C(=O)CSc2nc3ccc(Br)cc3c3nc(=O)c(-c4ccccc4)nn23)CC(C)O1 (stereo not drawn) 2.28
C1CNCCN1 [euspeclibcmpd2044] 5.44

Srxn1-GFP intensity median modified Z-score, inactive:
O=c1c2ccccc2[nH]c2ccccc12 0.588
O=S1(=O)CCC(N(C2CC2)S(=O)(=O)c2ccc(F)c(Cl)c2)C1 (stereo not drawn) 1.31
CCC(C)C(=O)O[C@H]1C[C@@H](C)C=C2C=C[C@H](C)[C@H](CC[C@@H]3C[C@@H](O)CC(=O)O3)[C@H]21 (stereo partly drawn) [euspeclibcmpd875] -0.147
CC1(C)O[C@@H]2CC3C4CC(F)=C5CC(=O)C=CC5(C)C4C(O)CC3(C)[C@]2(C(=O)CO)O1 (stereo partly drawn) [euspeclibcmpd414] 0.0846
CC(C)CCCC(C)C1CCC2C3=CCC4CC(O)CCC4(C)C3CCC21C (stereo not drawn) [euspeclibcmpd1991] -0.131
CC(=O)O[C@H]1CCC2(C)C3=C(CCC2C1(C)C)[C@]1(C)CCC(C(C)CCC=C(C)C)[C@@]1(C)CC3 (stereo partly drawn) [euspeclibcmpd2332] -0.0515
CCC(C)C1NC(=O)C(CCN)NC(=O)C(NC(=O)C(CCN)NC(=O)C(NC(=O)C(CCN)NC(=O)CCCCC(C)C)C(C)O)CCNC(=O)C(C(C)O)NC(=O)C(CCN)NC(=O)C(CCN)NC(=O)C(C(C)CC)NC1=O (stereo not drawn) [euspeclibcmpd887] 0.477
CCC(/C=C/[C@@H](C)[C@H]1CCC2C3CC=C4C[C@@H](O)CC[C@]4(C)C3CC[C@@]21C)C(C)C (stereo partly drawn) [euspeclibcmpd1549] -0.0971
CC(C)c1ccc2oc3[nH]c(=N)c(C(=O)O)cc3c(=O)c2c1 [euspeclibcmpd492] 1.12
NCCC(=O)C(O)N[C@@H]1C[C@H](N)[C@@H](O[C@H]2O[C@H](CN)[C@@H](O)[C@H](O)[C@H]2O)[C@H](O)[C@H]1O[C@H]1O[C@H](CO)[C@@H](O)[C@H](N)C1O (stereo partly drawn) [euspeclibcmpd967] -0.34
C=C1c2c(Cl)ccc(O)c2C(=O)C2C(=O)[C@]3(O)C(=O)C(C(N)=O)C(=O)C(N(C)C)[C@@H]3[C@@H](O)[C@H]12 (stereo partly drawn) [euspeclibcmpd381] 0.0643
C1CCN2C[C@@H]3C[C@H](CN4CCCC[C@@H]34)[C@H]2C1 [euspeclibcmpd2370] -0.181
CS(=O)(=O)c1ccc(-c2coc(O)c2-c2ccccc2)cc1 [euspeclibcmpd2038] -0.358
COc1ccc2c(c1)O[C@H]1c3ccc(OC)cc3OC[C@@H]21 [euspeclibcmpd1733] -0.45
CC(C)=CCc1c(O)cc2oc(C)cc(=O)c2c1O [euspeclibcmpd1412] 1.94
CCc1c2c(nc3ccc(OC(=O)N4CCC(N5CCCCC5)CC4)cc13)-c1cc3c(c(=O)n1C2)COC(=O)C3(O)CC (stereo not drawn) [euspeclibcmpd1960] -0.421
O=C(O)[C@H](O)[C@@H](O)[C@H](O)[C@H](O)CO [euspeclibcmpd2450] 0.571
O=c1c(-c2ccc(O)cc2)coc2c(C3O[C@H](CO)[C@@H](O)[C@H](O)[C@H]3O)c(O)ccc12 (stereo partly drawn) [euspeclibcmpd1715] -0.564
COc1ccc(-c2coc3cc(O)ccc3c2=O)c(O)c1O [euspeclibcmpd1422] -0.526
CC/C=C\C/C=C\C/C=C\C/C=C\C/C=C\CCCC(=O)OCC [euspeclibcmpd997] 0.696
NC[C@@H]1O[C@H](O[C@@H]2[C@@H](CO)OC(O[C@@H]3[C@@H](O)[C@H](N)C[C@H](N)[C@H]3O[C@H]3O[C@H](CO)[C@@H](O)[C@H](O)[C@H]3N)[C@@H]2O)[C@H](N)[C@@H](O)[C@@H]1O (stereo partly drawn) [euspeclibcmpd563] -0.129
CC(C)Cn1c(=O)n(C)c(=O)c2nc[nH]c21 [euspeclibcmpd2061] 0.0284
O=c1c2cc(O)c(O)cc2oc2cc(O)c(C3O[C@H](CO)[C@@H](O)[C@H](O)[C@H]3O)c(O)c12 (stereo partly drawn) [euspeclibcmpd1520] -0.904
O=C(O)CCCCC(=O)O [euspeclibcmpd2456] 0.307
CC(C)C(N)C(=O)OCC(CO)OCn1cnc2c(=O)[nH]c(=N)[nH]c21 (stereo not drawn) [euspeclibcmpd624] -0.125
Cc1ccc(Cl)c2cccnc12 1.45
CC(=O)Oc1ccc2c(C)cc(=O)oc2c1 [euspeclibcmpd2400] -0.419
COc1cc(C)c2c(c1C=O)Oc1c(c(C)c(O)c3c(O)oc(O)c13)OC2=O [euspeclibcmpd1947] 0.6
CC(NC(CCc1ccccc1)C(=O)O)C(=O)N1CCCC1C(=O)O (stereo not drawn) [euspeclibcmpd609] 0.185
CC(=O)OCC(=O)[C@@]12OC(C)(C)O[C@@H]1CC1C3CC(F)=C4CC(=O)C=C[C@]4(C)[C@@]3(F)[C@@H](O)C[C@@]12C (stereo partly drawn) [euspeclibcmpd130] -0.571
CC1CN(c2c(F)c(N)c3c(=O)c(C(=O)O)cn(C4CC4)c3c2F)C[C@H](C)N1 (stereo partly drawn) [euspeclibcmpd471] -0.142
O=C(NCCN1CCOCC1)NC(=O)c1ccc(Cl)cc1 1.77
COc1ccc2c(c1)OC[C@@H](Cc1ccc(OC)c(OC)c1)[C@@H]2O [euspeclibcmpd2183] 1.04

Source: the supplement of paper PMC10498489
